Consider 40 compounds from PubChem BioAssay (Tox21).

Inconclusive results are not listed. Entries that show only a call come without a potency. Active and inactive are the calls of the source. The call rests on the fitted dose curve.

This assay can be described thus: p53 small molecule agonists, cell-based qHTS assay with rat liver microsomes: qHTS cell viability counter screen (AID 1963580). Further: nearly all actives have a fitted effect of over 45% in size. The settings on record: p53RE-bla HCT-116 + rat microsomes, ATP viability, 16 h; series mostly up to 66 µM. From the text:
National Center for Advancing Translational Sciences [NCATS]
Division of Preclinical Innovation [DPI]
U.S. Environmental Protection Agency [EPA]
National Institutes of Environmental Health Sciences [NIEHS]
National Toxicology Program [NTP]
U.S. Food and Drug Administration [FDA]
p53, a tumor suppressor protein, is activated following cellular insult, including DNA damage and other cellular stresses. The activation of p53 regulates cell fate by inducing DNA repair, cell cycle arrest, apoptosis, or cellular senescence. The activation of p53, therefore, is a good indicator of DNA damage and other cellular stresses. The CellSensor p53RE-bla HCT-116 cell line contains a stably integrated beta-lactamase reporter gene under control of the p53 response elements. The activation of the reporter gene under culture conditions can be detected by fluorescence intensity. This cell line was used to screen the Tox21 10K compound library in the condition of presence of rat liver microsomes and to identify agonists that activate the p53 signaling pathway after in vitro metabolic activation (Ooka et al., Archive of Toxicology 96:1975-1987, 2022). The cytotoxicity of the Tox21 compound library against the p53 RE-bla HCT-116 cell line was tested in parallel by measuring the intra cellular ATP content in the same wells.
Tox21 Assay Protocol Summary:
The p53RE-bla cells were dispensed at 4,000cells/3ul/well in 1536-well black-clear bottom plates. After the assay plates were incubated at 37 C, 5% CO2 incubator for 5 hours, 23 nL of compounds dissolved in DMSO, positive controls or DMSO only was transferred to the assay plate. Following compound addition, 3 uL of rat liver microsomes (Molecular Toxicology, Boone, NC) at final concentration of 0.5 mg/mL and 1uL of B-Nicotinamide adenine dinucleotide 2'-phosphate (NADPH) at final concentration of 0.5 mg/mL were transferred to the assay plate. The plates were incubated at 37 C for 16 hours. 1 uL of LiveBLAzer detection mixture was added to each well and the plates were incubated at room temperature in the dark for 2 h. Fluorescence intensity at 460 and 530 nm emission and 405 nm excitation were measured by an Envision plate reader. For cell viability readout that measures cytotoxicity, 4 ul/well of CellTiter-Glo reagent was added into the assay plates using a Flying Reagent Dispenser. After 30 min incubation at room temperature, the luminescence intensity in the plates was measured using a ViewLux plate reader.
In general terms: qHTS replaces the single test concentration by a dilution series.
Take `CCCN(CCC)CCc1cccc2c1CC(=O)N2`: the Potency result was “inactive”.

Regarding `CO[C@H]1O[C@H](CO)[C@@H](O)[C@H](O)[C@H]1O`, the Potency entry was “inactive”.

Take `COc1c(N2CCNC(C)C2)c(F)cc2c(=O)c(C(=O)O)cn(C3CC3)c12` (stereo not given): the Potency entry is “inactive”.

In the case of `CCCCN(CCCC)CCCOC(=O)c1ccc(N)cc1`, the Potency entry was “inactive”.

In the case of `Oc1ccc(C2CNCCc3c2cc(O)c(O)c3Cl)cc1` (stereo not given), the Potency entry was “inactive”.

As for `CCC(O)C(C)(C)C` (stereo not given), the Potency entry is “inactive”.

On to `CCCCCC[C@@H](O)C/C=C\CCCCCCCC(=O)OCC(O)CO` (stereo not given in full), for which the Potency entry was “inactive”.

As to `Fc1ccc([C@@H]2CCNC[C@H]2COc2ccc3c(c2)OCO3)cc1`, the Potency result is “inactive”.

Take `CC(c1cc(C(C)(C)C)cc(C(C)(C)C)c1O)c1cc(C(C)(C)C)cc(C(C)(C)C)c1O`: the Potency result was “inactive”.

`CCC(C(=O)O)c1ccc(N2Cc3ccccc3C2=O)cc1` (stereo not given): the Potency result was “inactive”.

As for `Cc1cccc(N(C)C(=S)Oc2ccc3c(c2)CCC3)c1`, the Potency result is “inactive”.

With `C=C1C(CCl)(CCl)C2(Cl)C(Cl)C(Cl)C1(Cl)C2(Cl)Cl` (stereo not given), the Potency result is “inactive”.

For the compound `CN(C)CCN(C)CCN(C)C`, the Potency entry is “inactive”.

For the compound `O=C1CCC(C2CCCCC2)CC1`, the Potency entry was “inactive”.

Turning to `Cc1ccccc1C(=O)O`, the Potency result is “inactive”.

As to `CN(C)CCC=C1c2ccccc2C=Cc2ccccc21`, the Potency result was “inactive”.

As for `O=C(Nc1ccc(Cl)c(Cl)c1)C1CC1`, the Potency entry was “inactive”.

For `ClC1=C(Cl)C1(Cl)Cl`, the Potency entry is “inactive”.

With `CC1=C(/C=C/C(C)=C\C=C\C(C)=C\C(=O)O)C(C)(C)CCC1`, the Potency entry was “inactive”.

As to `Cc1cnc(NS(=O)(=O)c2ccc(N)cc2)nc1`, the Potency entry is “inactive”.

In the case of `CCCCC`, the Potency entry is “inactive”.

With `O=C(OCC1(COC(=O)c2cccnc2)CCCC(COC(=O)c2cccnc2)(COC(=O)c2cccnc2)C1O)c1cccnc1`, the Potency entry was “inactive”.

For the compound `CC(=O)N(CC(O)CN(C(C)=O)c1c(I)c(C(=O)NCC(O)CO)c(I)c(C(=O)NCC(O)CO)c1I)c1c(I)c(C(=O)NCC(O)CO)c(I)c(C(=O)NCC(O)CO)c1I` (stereo not given), the Potency entry is “inactive”.

Take `Cc1nc2ccc(Cl)cc2[nH]1`: the Potency result was “inactive”.

In the case of `COC(=O)c1cc(C(=O)OC)cc(S(=O)(=O)O)c1`, the Potency entry is “inactive”.

Take `O=C(N[C@@H](Cc1ccccc1)[C@@H](O)C(=O)N1C[C@@H](O)[C@@H](O)C1)c1cc2cc(Cl)ccc2[nH]1`: the Potency entry was “inactive”.

For `C[C@H](CCC(=O)NCC(=O)O)[C@H]1CC[C@H]2[C@@H]3[C@H](O)C[C@@H]4C[C@H](O)CC[C@]4(C)[C@H]3C[C@H](O)[C@]12C`, the Potency result was “inactive”.

Take `CCC(C)c1nccnc1OC` (stereo not given): the Potency result was “inactive”.

Turning to `O=C(O)c1cccc(Oc2ccccc2)c1`, the Potency entry is “inactive”.

Turning to `CNCc1ccccc1`, the Potency result was “inactive”.

Consider `CN1CCC(=C2c3ccccc3C=Cc3ccccc32)CC1`, for which the Potency entry is “inactive”.

Regarding `CC1=NC(C)OC1C` (stereo not given), the Potency result was “inactive”.

Take `ON=C1CCCC1`: the Potency entry was “inactive”.

Consider `O=C1N(c2ccccc2)c2ccccc2C1(Cc1ccncc1)Cc1ccncc1`, for which the Potency entry is “inactive”.

Regarding `Cc1ccc(-n2[nH]c(C)c(N=Nc3cccc(-c4cccc(C(=O)O)c4)c3O)c2=O)cc1C`, the Potency result is “inactive”.

For `CCCC(=O)OCCC(C)C`, the Potency entry is “inactive”.

For the compound `CCCCCCC(CCCCCCCCCCC(=O)OCC(COC(C)=O)OC(C)=O)OC(C)=O` (stereo not given), the Potency entry is “inactive”.

Consider `CCCCCCCCCOC(C)=O`, for which the Potency entry is “inactive”.

For the compound `CCCCOc1ccc(C(=O)CCN2CCCCC2)cc1`, the Potency entry is “inactive”.

For `CCCCN(CCCC)C(=O)N(CCCC)CCCC`, the Potency result was “inactive”.
